Assay outcomes as filed in PubChem.
In the library only some 31% were active in any assay of this set; here they are far more common.
CYP2C19 inhib: blockers of cytochrome P450 2C19 activity – biochemical, luminescence, ADME assay, primary screen; P33261; CYP2C19 Supersomes, luciferin-H EGE luminescence, 30 min; inhibition, % at 5 µM; 21% of 96,000 active; AID 778, 2007;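 active = CYP2C19 inhibition above a set limit at 5 µM in the primary screen, cut at about 50% in these data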;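 also: plate controls were negative control wells for no effect and 2.5 mM tranylcypromine positive control for full effect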
CYP2C9 inh: blockers of cytochrome P450 2C9 activity – biochemical, luminescence, ADME assay, primary screen | CYP2C9 Supersomes, luciferin-H conversion | inhibition, % at 5 µM | AID 777, 2007 | P11712 | 20% of 96,000 active;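 active = blocking of liver enzyme CYP2C9 beyond about 50% at 5 µM, limit read from the data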
Target sequence (P11712 whole entry, looked up): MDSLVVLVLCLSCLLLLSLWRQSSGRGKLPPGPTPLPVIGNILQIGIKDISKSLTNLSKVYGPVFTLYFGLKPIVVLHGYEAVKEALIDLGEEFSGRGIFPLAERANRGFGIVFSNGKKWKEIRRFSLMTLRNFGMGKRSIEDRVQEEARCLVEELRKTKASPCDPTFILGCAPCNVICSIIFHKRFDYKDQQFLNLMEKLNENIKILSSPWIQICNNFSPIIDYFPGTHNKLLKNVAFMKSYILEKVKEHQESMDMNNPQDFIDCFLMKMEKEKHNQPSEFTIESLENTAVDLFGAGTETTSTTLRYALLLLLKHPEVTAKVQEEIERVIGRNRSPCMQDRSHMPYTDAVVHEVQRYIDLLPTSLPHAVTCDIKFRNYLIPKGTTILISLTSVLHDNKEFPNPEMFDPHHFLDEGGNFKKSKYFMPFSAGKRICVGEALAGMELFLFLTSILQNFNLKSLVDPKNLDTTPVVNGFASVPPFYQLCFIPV
CYP2C9 activ: human CYP2C9 activators, primary screen, biochemical, luminescence | recombinant CYP2C9, luciferin-H conversion; stronger effect = higher value; factor 1 = untreated enzyme, 0 = blocked | activation factor at 5 µM | 1.4% of 96,000 active | AID 1024, 2008;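 active = activation factor of 2 or more for CYP2C9 at a 5 µM dose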;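 also: 0 = sulfaphenazole-blocked wells and 1 = vehicle-only wells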
CYP2C19 act: human CYP2C19 activators, primary screen, biochemical, luminescence; 96,000 tested, under 10 active; AID 1025, 2008; activation factor at 5 µM; recombinant CYP2C19, luciferin-H EGE luminescence; stronger effect = higher value; 0 = fully inhibited enzyme, 1 = untreated enzyme; Cytochrome P450 2C19 (Homo sapiens), P33261;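 active = activation factor of at least 2 at 5 µM in the primary screen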;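 also: 0 = wells with 2.5 mM tranylcypromine and 1 = vehicle-only wells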
* hit, by the source's call.

SMILES	CYP2C19 inhib	CYP2C9 inh	CYP2C9 activ	CYP2C19 act
CCOC(=O)C1=C(N)n2c(s/c(=C/c3ccco3)c2=O)=C(C(=O)OC)C1c1ccco1 (stereo not given)	24	78*	0.2	0.8
CCCS(=O)(=O)N1CCCC(C(=O)NCCCOCC)C1 (stereo not given)	2	-2	1	1
COCC(=O)N/N=C(\C)CC(=O)Nc1ccccc1C(N)=O	21	0	1	0.8
Cc1ccc(S(=O)(=O)N(C)CC(=O)Nc2cccc3c2CCCC3)cc1	44	-4	1	0.6
CCOC(=O)C1CCN(C(=O)CS(=O)Cc2nc(-c3ccc(C)cc3)oc2C)CC1 (stereo not given)	40	67*	0.3	0.6
Cc1ccc(-n2nc3c(c2NC(=O)c2c(-c4ccccc4Cl)noc2C)CS(=O)(=O)C3)c(C)c1	52*	79*	0.2	0.5
CCCC(=O)Nc1sc(C)c(C)c1C(=O)Nc1cccc(C)c1	15	10	0.9	0.8
O=C(CCc1nc(-c2ccccc2)no1)NCc1ccco1	57*	59*	0.4	0.4
Cc1onc(C(=O)N2CCC(C(N)=O)CC2)c1-c1ccccc1Cl	3	33	0.7	1
Cc1csc(-c2cnn(-c3ccccc3)c2NC(=O)c2ccc(C(F)(F)F)cc2)n1	19	14	0.9	0.8
O=c1c2cccc3c2c(nn1-c1ccccc1)-c1ccccc1-3	41	31	0.7	0.6
COC(=O)c1oc2ccc(Cl)cc2c1-n1cccc1	58*	72*	0.3	0.4
CCOc1ccccc1N1CCN(C(=O)c2cc[n+]([O-])cc2)CC1	80*	-6	1.1	0.2
O=C(NC1CC2CCC1C2)C1COc2ccccc2O1 (stereo not given)	52*	1	1	0.5
COc1ccc(C2N(S(=O)(=O)c3ccccc3)CCN2S(=O)(=O)c2ccc(C)cc2)cc1 (stereo not given)	86*	65*	0.4	0.1
CC(C)CCNC(=O)c1ccc2nc[nH]c2c1	6	15	0.9	0.9
CCOC(=O)c1sc(C)c2c1NC(C)(c1ccccc1)NC2=O (stereo not given)	18	68*	0.3	0.8
Cc1ccc(N2CC(C(=O)Nc3cc(C)ccc3F)CC2=O)cc1 (stereo not given)	75*	90*	0.1	0.3
O=C(CN1CCN(c2ccccn2)CC1)Nc1ccc(OCc2ccccc2)cc1	8	31	0.7	0.9
CC(C)c1cc(Br)ccc1OCCCN1C(=O)NC(C)(C)C1=O	92*	78*	0.2	0.1
O=C(Nc1ccccc1)c1ccc2c(c1)OCCO2	19	22	0.8	0.8
O=C(Nc1ccccc1N1CCOCC1)c1ccccc1[N+](=O)[O-]	6	6	0.9	0.9
COc1cccc(CNC(=O)c2cc3ccccn3n2)c1	66*	-33	1.3	0.3
CC(C)CC(=O)N1CCN(S(=O)(=O)c2ccc3ccccc3c2)CC1	96*	-92	1.9	0
CCN(CC)S(=O)(=O)c1cccc(-c2cn3cc(C)ccc3n2)c1	61*	67*	0.3	0.4
SMILES	CYP2C19 inhib	CYP2C9 inh	CYP2C9 activ	CYP2C19 act
COc1ccc(-n2nnnc2-c2cn(C)nc2C(F)(F)F)cc1	50	16	0.8	0.5
COc1ccc(NC(=O)CCCNS(=O)(=O)c2cccs2)cc1	72*	50	0.5	0.3
COc1cc(C(=O)Nc2ccc3c(c2)OCCO3)ccc1-n1cnnn1	45	-9	1.1	0.6
O=C(O)C1C2C=CC(C2)C1C(=O)NCCc1ccncc1 (stereo not given)	78*	23	0.8	0.2
Cc1ccc2oc(=O)n(CC(=O)O)c2c1	8	2	1	0.9
O=C(Nc1ccc(OC(F)F)c(Cl)c1)c1cccc(OC(F)F)c1	88*	11	0.9	0.1
C=CCN=C(NC#N)SCc1ccccc1Cl	89*	20	0.8	0.1
CCOc1cc2c(C#N)c(N3CCCCC3)nc(N)c2c(N)n1	62*	90*	0.1	0.4
COc1ccc2c(c1)C(=O)c1ccccc1CO2	11	9	0.9	0.9
CCOC(=O)c1cccc(Nc2ncnc3ccc(C)cc23)c1	56*	50	0.5	0.4
CC(=O)N1CCc2cc(Br)cc(S(=O)(=O)N3CCN(C(=O)c4ccco4)CC3)c21	28	59*	0.4	0.7
Cc1ccc2c(c1)N(CC(=O)NCc1cccs1)C(=O)C(C)O2 (stereo not given)	47	-25	1.2	0.5
CCN(CC)CCCNC(=O)Cc1c(C(=O)O)n(C)c2ccccc12	0	-18	1.2	1
O=C(O)CCC1COc2ccccc2O1 (stereo not given)	-2	3	1	1
